According to publication PMC4336329 (PLoS ONE, 2015):
Out of some 310,000 compounds screened, about 14,000 (4.5%) showed an effect of 50% or more. Effects have a minus sign here. The entries come from a sample that favours strong results as a whole.

target: human ether-à-go-go-related gene (hERG) potassium channel (human, UniProt Q12809); assay: primary screen, population patch clamp on CHO cells stably expressing hERG; higher = less effect of the substance
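Further: peak tail current of the secondary pulse compared with the same well before compound.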

Sequence of human ether-à-go-go-related gene (hERG) potassium channel (Q12809 whole entry, looked up): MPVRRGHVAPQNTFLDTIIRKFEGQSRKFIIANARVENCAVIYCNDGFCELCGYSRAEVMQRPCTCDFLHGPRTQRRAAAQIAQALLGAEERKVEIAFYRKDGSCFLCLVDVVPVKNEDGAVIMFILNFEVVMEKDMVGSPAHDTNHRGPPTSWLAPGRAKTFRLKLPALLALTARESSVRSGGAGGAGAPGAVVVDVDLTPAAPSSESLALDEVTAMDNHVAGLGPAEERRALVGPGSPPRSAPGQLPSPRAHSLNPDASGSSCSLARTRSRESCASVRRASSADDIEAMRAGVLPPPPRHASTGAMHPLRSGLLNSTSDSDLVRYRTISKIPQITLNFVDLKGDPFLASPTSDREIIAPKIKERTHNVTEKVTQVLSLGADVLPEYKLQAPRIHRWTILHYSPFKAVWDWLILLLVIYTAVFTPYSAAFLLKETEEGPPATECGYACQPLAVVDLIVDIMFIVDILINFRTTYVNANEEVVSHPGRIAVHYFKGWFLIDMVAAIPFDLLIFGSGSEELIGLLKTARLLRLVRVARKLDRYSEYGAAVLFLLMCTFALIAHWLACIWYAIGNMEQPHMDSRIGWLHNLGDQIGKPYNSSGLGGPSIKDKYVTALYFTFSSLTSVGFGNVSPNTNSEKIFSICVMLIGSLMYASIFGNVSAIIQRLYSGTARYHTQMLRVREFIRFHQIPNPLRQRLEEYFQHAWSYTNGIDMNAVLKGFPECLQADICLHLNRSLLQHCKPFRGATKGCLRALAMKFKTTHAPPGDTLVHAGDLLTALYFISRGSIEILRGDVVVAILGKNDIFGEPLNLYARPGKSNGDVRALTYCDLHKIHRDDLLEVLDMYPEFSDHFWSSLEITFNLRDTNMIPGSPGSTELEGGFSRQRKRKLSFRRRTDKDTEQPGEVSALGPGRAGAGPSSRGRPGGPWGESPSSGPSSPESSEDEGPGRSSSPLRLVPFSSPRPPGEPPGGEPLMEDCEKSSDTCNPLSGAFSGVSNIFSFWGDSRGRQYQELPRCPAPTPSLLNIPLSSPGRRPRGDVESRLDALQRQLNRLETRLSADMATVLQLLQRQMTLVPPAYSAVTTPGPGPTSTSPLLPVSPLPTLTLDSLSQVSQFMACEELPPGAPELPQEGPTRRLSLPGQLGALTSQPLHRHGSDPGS

Compound	hERG current change (%, negative = inhibition) at 10uM [%]
CC(C)(C)C(=O)C1=C(O)C(=O)N(Cc2ccccc2)C1c1ccccc1Cl (centres unmarked)	14.1
Cc1cccc(-n2ncc3c(N4CC(C)CC(C)C4)ncnc32)c1 (centres unmarked)	8
O=C(NC(=S)NC1CCCCC1)c1ccccc1	1.5
Cc1occc1C(=O)NNS(=O)(=O)c1ccc([N+](=O)[O-])cc1	10.5
Cc1ccc(C(=O)c2ccc(C(F)(F)F)cc2)cc1	7.79
Cc1ccc(Cl)c(OCC(=O)Nc2cc(S(=O)(=O)N3CCOCC3)ccc2N2CCCC2)c1	-15.4
CC1(C)Cc2c(sc(NC(=O)c3ccc(Br)o3)c2C#N)CO1	16.6
O=C1N(Cc2cccnc2)C[C@@H]2C[C@@H](c3ccc(-c4ccccc4)cc3)N3CCC[C@@]123	-71.3
C/C(CCN1CCc2nc(-c3ccccc3)c(-c3ccccc3)cc2C1)=N\O[C@@H](C)c1cc(-c2c(C)cc(C)cc2C)no1	4.08
O=C(C1CCCN(S(=O)(=O)c2cccs2)C1)N1CCN(C2CCCCC2)CC1 (centres unmarked)	-24.6
COC(=O)C(NC(=O)c1ccccc1)=C(C)C	0.816
COCCn1cnc2c1c(=O)n(CC(=O)OCC(=O)NCC(F)(F)F)c(=O)n2Cc1ccccc1	4.6
CCCC(=O)Nc1cccc(NC(=O)c2ccc3c(c2)OCO3)c1	-52.3
CCOC(=O)C1CCCCN1S(=O)(=O)c1cc2c(cc1C)NC(=O)CO2 (centres unmarked)	-19.8
C=CCNc1nc(-c2c(C)nc3sccn23)cs1	-10.1
O=C(O)C(=O)O.Oc1ccccc1CN1CCC(C(O)(c2ccccc2)c2ccccc2)CC1	-68.5
O=C(COc1ccc(Cl)cc1)N1CCN(C(=O)c2cccs2)CC1	-74.5
NC(=S)N/N=C1\c2ccccc2-c2c(C(=O)O)cccc21	12.7
Cc1ccc(C(O)(COC(=O)C(C)C)COC(=O)C(C)C)c(O)c1	3.76
O=C(CN(C(=O)c1csnn1)c1ccc(F)cc1)NCCc1ccccc1	7.95
CCOC(=O)C1(Cc2cccc(OC)c2)CCN(CC=C(C)C)CC1	-22
COc1ccc(S(=O)(=O)CCC(=O)N2CCN(c3ccc(C(C)=O)cc3)CC2)cc1	-45.9

Compound	hERG current change (%, negative = inhibition) at 10uM [%]
CCOc1ccc(NC(=O)CN(C)C(=O)c2ccc(C3SCCS3)cc2)cc1OCC	-0.427
O=C(CCCNS(=O)(=O)c1cccc2nsnc12)NCc1ccc(Cl)cc1	-37.9
O=C1C2CCCN2C(=O)N1CCN1CCN(c2ccccc2)CC1 (centres unmarked)	-8
O=C(O)CC(NS(=O)(=O)c1cccc2nsnc12)c1ccc(F)cc1 (centres unmarked)	-17.2
CCOc1ccc(OCC)c(S(=O)(=O)N2CCC(C)CC2)c1	-29.4
O=C(c1cc2ccccc2o1)N1CCN(c2cccc(Cl)c2)CC1	-16.3
Cc1cccc(CN2CCN(CC(=O)NCCCN3CCCC3=O)C2=O)c1	7
CCCCCCCNC(=O)COc1ccc2c(c1)C(=O)CC(C)(C)O2	-14.4
O=C(c1cccc([N+](=O)[O-])c1)N1CCN(c2ccc(Cl)cc2)CC1	-41.1
CCCN1CCC(=O)N([C@H](CO)c2ccccc2)CC1	9.36
Cc1cccc(-n2nc([N+](=O)[O-])c(=NC3CCN(Cc4ccccc4)CC3)n2O)c1	-66.8
COc1ccc(N2CCN(C(=O)c3cccc(Cn4cc(Cl)cn4)c3)CC2)cc1	-48
CCC(=O)c1ccc(N2CCN(C(=O)c3cccs3)CC2)c(F)c1	-51.6
CN1CCN(C2CCCCC2NS(=O)(=O)c2ccc(Cl)cc2)CC1 (centres unmarked)	-29.8
COc1ccc(-n2c(-c3ccc(Br)cc3)nc(=S)c3c2CCCC3)cc1	-1.32
CN(C(=O)C1CCN(S(=O)(=O)c2cccs2)CC1)c1ccccc1	-16.9
O=C(NCC1CCCO1)c1ccc(NC(=O)c2cccc([N+](=O)[O-])c2)cc1 (centres unmarked)	3.68
CC1(c2ccc(Cl)cc2)NC(=O)N(CC(=O)N2CCN(S(=O)(=O)c3ccccc3)CC2)C1=O (centres unmarked)	-50
CCOc1ccc(C(=O)Nc2c3c(nn2-c2ccccc2)CS(=O)(=O)C3)cc1	4.84
O=C(Nc1c2c(nn1-c1ccccc1)CS(=O)(=O)C2)c1ccco1	-9.21
Cc1ccc(OCCCC(=O)Nc2ccc(Br)cc2)cc1	17.2
O=P(NS(=O)(=O)c1ccc(Br)cc1)(Oc1ccccc1)Oc1ccccc1	12.2
